Test results from PubChem BioAssay (NCI).
“And” between values parts separate entries of the source, which are not always exact repeats. Equal entries are not always repeated. The panel holds about 83,000 compounds, 20% with a hit somewhere; the sample as a whole holds those more often.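 96-well plates, one dose, 48 hours. Percent growth reported; active if below 10.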 Unmarked numbers belong to inactive results. The source made the active and inactive calls.

Tested on: HL-60(TB) leukemia
Test: NCI-60 one-dose screen, 48 h (100 = growth as untreated, 0 = no growth, -100 = all killed)
Conditions: 10 µM unless noted

| Structure (SMILES) | growth |
| --- | --- |
| COc1cc(-c2csc(NC(=O)Nc3ccc(Cl)cc3)n2)cc(OC)c1OC | 2.62% (active) |
| COCC(=O)NC/C=C/c1ccc2ncnc(Nc3ccc(Oc4ccc(C)nc4)c(C)c3)c2c1 | 22.2% |
| COc1cc2c(cc1OC)N(CCO)C1=C(C(=O)OC1)C2c1ccc(Cl)c(Cl)c1 (centres undefined) | 93.4% |
| C#CC[C@@H]1C[C@]2(C)[C@H]3CC=C4[C@H]5CC(C)(C)CC[C@]5(C(=O)NCCCCN)CC[C@@]4(C)[C@]3(C)CC[C@H]2C(C)(C)[C@H]1OC(C)=O | -46.5% (active) |
| COc1ccc(/C=N/NC(=O)CCN2c3ccccc3Sc3ccccc32)cc1 | 82% |
| COc1ccccc1-n1cnc(N)c1C(=O)c1cc(OC)c(OC)c(OC)c1 | 10.9% |
| Oc1c(C(c2ccc(F)cc2)N2CCCCC2)ccc2cncnc12 (centres undefined) | -29.3% (active) |
| COc1cc(-c2nnc(-c3nc(-c4cc(OC)c(OC)c(OC)c4)n4ccccc34)o2)ccc1N | 64.8% |
| Nc1cc(-c2nc3sccn3c2-c2ccnc(NCCCNS(=O)(=O)c3ccc(F)cc3)n2)ccc1F | 63.6% |
| O=C(CSc1nnc(-c2ccc(NC(=O)c3cccnc3)cc2)o1)N[C@@H](Cc1ccc(O)cc1)C(=O)O | 99.4% |
| CCOC(=O)/C=C/c1cc2cc(-c3csc4ccccc34)ccc2[nH]1 | 32.1% |
| CN(C)c1ccc(-c2cc(-c3cccc(NS(C)(=O)=O)c3)nc(N)c2C#N)cc1 | 2.91% (active) |
| COc1ccc(SC2c3cc(OC)c(OC)cc3Oc3nc(N)c(C#N)c(N)c32)cc1 (centres undefined) | -51.5% (active) |
| Cn1c(/C=C(\C#N)c2ccccc2)nc2c(N3CCOCC3)nc(Cl)nc21 | -33% (active) |
| O=C(CCc1ccc(O)cc1)N/N=C/c1cc(Br)ccc1O | -6.29% (active) |
| OCc1cccc(-c2ccc3ncc(-c4nc(NC5CC5)ncc4F)n3c2)c1 | -62% (active) |
| CCCCCCC1(C)NCCO1 (centres undefined) | 91.2% |
| CSc1n(Cc2ccc3ccccc3c2)c(C)c[n+]1Cc1ccc2ccccc2c1 | -45% (active) |
| CCCCN(CCCC)CCCCCCCCCCO | 95.1% |
| NCCN1CCN(c2nccc(-c3ccc4ccccc4c3)n2)CC1 | 34.3% |

| Structure (SMILES) | growth |
| --- | --- |
| CC(=O)OCC(=O)[C@@]1(O)[C@H](C)C[C@H]2[C@@H]3C=C(C)C4=Cc5c(cnn5-c5ccc(F)cc5)C[C@]4(C)[C@H]3[C@@H](O)C[C@@]21C | 16.3% |
| OCCSc1ccc(Cl)cc1 | 131% and 90.3% |
| COc1ccc(S(=O)(=O)ON=C2C=C(C)C(=O)C(C)=C2)cc1 | 43.7% |
| CCC(=O)Oc1ccc(-c2ccccc2)cc1Br | 96.5% |
| COC[C@@H](C)n1c(C2CCOCC2)nc2c1C1C=C(OC)C(c3c(C)noc3C)=CC1N=C2 (some centres undefined) | 11.8% |
| c1nc(SC2=NCCN2)c2[nH]cnc2n1 | 22.6% |
| COC(=O)[C@]12CC[C@@H](C(/C=C/c3cccnc3)=N/O)[C@@H]1[C@H]1CC[C@@H]3[C@@]4(C)CC(=C/c5cccnc5)/C(=N/O)C(C)(C)[C@@H]4CC[C@@]3(C)[C@]1(C)CC2 | 2.86% (active) |
| CCCCCCCCCCCCCCCCCCOc1ccccc1N | 2.15% (active) |
| Nc1ccc(N=Nc2ccc(O)cc2)c(N)n1 | 37% |
| Nc1ncnc2nc(Br)[nH]c12 | 90.3% |
| COc1ccc(-c2csc(NC(=O)c3ccc(Cc4n[nH]c(=O)c5cccnc45)cc3)n2)cc1 | 104% |
| O=S(=O)(c1ccc(N/N=C\c2ccccc2)cc1)c1ccc(N/N=C/c2ccccc2)cc1 | 94.8% |
| COc1cc(-c2cc(-c3nc4ccccc4[nH]3)[nH]n2)cc(OC)c1OC | -22.9% (active) |
| NC1=NN(c2ccccc2)C(=O)/C1=C/c1ccc(Cl)cc1 | 104% |
| COc1cccc2c1nc1cccc(OC)c1[n+]2[O-] | 0.0729% (active) |
| COC1=C(OC)C(=O)C(CCCCCCCCCC[P+](c2ccccc2)(c2ccccc2)c2ccccc2)=C(C)C1=O | -55.9% (active) |
| C#Cc1cccc(NC(=O)c2ccccc2NC(=O)CCl)c1 | 91.6% [8.25 µM] |
| CCc1n(Cc2ccc3ccccc3c2)cc[n+]1Cc1ccc2ccccc2c1 | -54% (active) |
| O=C(Nc1ccc(I)cc1F)c1cc(Cl)ccc1O | -44.3% (active) |
